“And” between values parts separate entries of the source, which are not always exact repeats. Identical values can stand only once. About 2,000 (36%) of roughly 5,500 compounds were called active. Inconclusive results (about 18%) are left out. No stated cut-off is given here; in the data, active means normalized growth mostly below about 0.91 (no sharp cut-off); inconclusive means no clear call, values can overlap the other calls; inactive means mostly above about 0.92. The list shows a part of the results.
Assay: chemical genetic growth profiling, strain panel (AID 1159580);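 further: tested at 20 µM; growth read once vehicle control cultures reached saturation at 30 °C; 1 = growth at the plate median or of vehicle wells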
Conditions: growth OD

Measured: normalized growth

NNCCc1ccccc1
inactive: S. cerevisiae deletion strains, locus YJR066W, strain TOR1, stronger effect = lower value 0.945 | S. cerevisiae deletion strains, locus YJR075W, strain HOC1, stronger effect = lower value 0.986 | S. cerevisiae deletion strains, locus YKL009W, strain mrt4, stronger effect = lower value 0.995 | S. cerevisiae deletion strains, locus YKL068W, stronger effect = lower value 0.986 | S. cerevisiae deletion strains, locus YKL085W, strain MDH1 (second series), stronger effect = lower value 0.998 | S. cerevisiae deletion strains, locus YKL085W, strain MDH1, stronger effect = lower value 0.998 | S. cerevisiae deletion strains, locus YKL160W, strain elf1, stronger effect = lower value 1 | S. cerevisiae deletion strains, locus YKL190W, strain CNB1, stronger effect = lower value 0.966 | S. cerevisiae deletion strains, locus YKR001C, strain vps1, stronger effect = lower value 0.992 | S. cerevisiae deletion strains, locus YKR026C, strain gcn3, stronger effect = lower value 1.01 | S. cerevisiae deletion strains, locus YKR091W, strain srl3, stronger effect = lower value 1.01 | S. cerevisiae deletion strains, locus YLL001W, strain dnm1, stronger effect = lower value 1 | S. cerevisiae deletion strains, locus YLL026W, stronger effect = lower value 1 | S. cerevisiae deletion strains, locus YLL041C, strain sdh2, stronger effect = lower value 1 | S. cerevisiae deletion strains, locus YLR027C, strain aat2, stronger effect = lower value 1.01 | S. cerevisiae deletion strains, locus YLR039C, strain RIC1, stronger effect = lower value 0.897 | S. cerevisiae deletion strains, locus YLR058C, strain SHM2, stronger effect = lower value 0.974 | S. cerevisiae deletion strains, locus YLR102C, strain apc9, stronger effect = lower value 0.991 | S. cerevisiae deletion strains, locus YLR113W, strain HOG1, stronger effect = lower value 0.987 | S. cerevisiae deletion strains, locus YLR221C, strain rsa3, stronger effect = lower value 1.01 | S. cerevisiae deletion strains, locus YLR258W, strain gsy2, stronger effect = lower value 1.01 | S. cerevisiae deletion strains, locus YLR262C, strain YPT6 (second series), stronger effect = lower value 0.969 | S. cerevisiae deletion strains, locus YLR262C, strain YPT6, stronger effect = lower value 0.858 | S. cerevisiae deletion strains, locus YLR268W, strain sec22, stronger effect = lower value 1.05 | S. cerevisiae deletion strains, locus YLR320W, strain mms22, stronger effect = lower value 1.02 | S. cerevisiae deletion strains, locus YLR330W, strain CHS5, stronger effect = lower value 0.994 | S. cerevisiae deletion strains, locus YLR342W, strain FKS1 (second series), stronger effect = lower value 0.997 | S. cerevisiae deletion strains, locus YLR342W, strain FKS1, stronger effect = lower value 1.02 | S. cerevisiae deletion strains, locus YLR357W, strain rsc2, stronger effect = lower value 0.969 | S. cerevisiae deletion strains, locus YLR370C, strain arc18, stronger effect = lower value 1.01 | S. cerevisiae deletion strains, locus YLR371W, strain rom2, stronger effect = lower value 0.966 | S. cerevisiae deletion strains, locus YLR384C, strain iki3, stronger effect = lower value 1.01 | S. cerevisiae deletion strains, locus YLR418C, strain cdc73, stronger effect = lower value 0.965 | S. cerevisiae deletion strains, locus YML016C, strain PPZ1, stronger effect = lower value 0.989 | S. cerevisiae deletion strains, locus YML032C, strain rad52, stronger effect = lower value 0.996 | S. cerevisiae deletion strains, locus YML120C, strain ndi1, stronger effect = lower value 1.01 | S. cerevisiae deletion strains, locus YML124C, strain tub3, stronger effect = lower value 0.986 | S. cerevisiae deletion strains, locus YMR058W, strain fet3, stronger effect = lower value 1 | S. cerevisiae deletion strains, locus YMR078C, strain ctf18, stronger effect = lower value 0.969 | S. cerevisiae deletion strains, locus YMR125W, strain sto1, stronger effect = lower value 0.999 | S. cerevisiae deletion strains, locus YMR129W, stronger effect = lower value 1 | S. cerevisiae deletion strains, locus YMR205C, strain PFK2, stronger effect = lower value 1.02 | S. cerevisiae deletion strains, locus YMR223W, strain ubp8, stronger effect = lower value 0.95 | S. cerevisiae deletion strains, locus YMR231W, strain pep5, stronger effect = lower value 1.01 | S. cerevisiae deletion strains, locus YMR263W, strain SAP30, stronger effect = lower value 1 | S. cerevisiae deletion strains, locus YMR307W, strain GAS1, stronger effect = lower value 1 | S. cerevisiae deletion strains, locus YNL067W, strain RPL9B, stronger effect = lower value 0.981 | S. cerevisiae deletion strains, locus YNL071W, strain lat1, stronger effect = lower value 1.01 | S. cerevisiae deletion strains, locus YNL128W, strain TEP1, stronger effect = lower value 1.01 | S. cerevisiae deletion strains, locus YNL153C, strain GIM3, stronger effect = lower value 0.99 | S. cerevisiae deletion strains, locus YNL175C, strain NOP13, stronger effect = lower value 1 | S. cerevisiae deletion strains, locus YNL183C, strain NPR1, stronger effect = lower value 0.958 | S. cerevisiae deletion strains, locus YNL197C, strain WHI3, stronger effect = lower value 0.996 | S. cerevisiae deletion strains, locus YNL209W, strain ssb2, stronger effect = lower value 1 | S. cerevisiae deletion strains, locus YNL224C, strain SQS1, stronger effect = lower value 0.99 | S. cerevisiae deletion strains, locus YNL233W, strain BNI4, stronger effect = lower value 0.999 | S. cerevisiae deletion strains, locus YNL248C, strain rpa49, stronger effect = lower value 1.02 | S. cerevisiae deletion strains, locus YNL250W, strain rad50, stronger effect = lower value 0.983 | S. cerevisiae deletion strains, locus YNL271C, strain bni1, stronger effect = lower value 0.994 | S. cerevisiae deletion strains, locus YNL298W, strain CLA4, stronger effect = lower value 0.997 | S. cerevisiae deletion strains, locus YNL307C, strain MCK1, stronger effect = lower value 0.987 | S. cerevisiae deletion strains, locus YNL322C, strain KRE1 (second series), stronger effect = lower value 1.02 | S. cerevisiae deletion strains, locus YNL322C, strain KRE1, stronger effect = lower value 0.988 and 0.996 | S. cerevisiae deletion strains, locus YNR049C, strain mso1, stronger effect = lower value 1.01 | S. cerevisiae deletion strains, locus YNR052C, strain pop2, stronger effect = lower value 0.991 | S. cerevisiae deletion strains, locus YOL006C, strain TOP1, stronger effect = lower value 0.983 | S. cerevisiae deletion strains, locus YOL012C, strain htz1 0.89 | S. cerevisiae deletion strains, locus YOL147C, strain pex11, stronger effect = lower value 0.986 | S. cerevisiae deletion strains, locus YOR001W, strain rrp6, stronger effect = lower value 1.01 | S. cerevisiae deletion strains, locus YOR061W, strain CKA2, stronger effect = lower value 0.964 | S. cerevisiae deletion strains, locus YOR069W, strain VPS5, stronger effect = lower value 0.993 | S. cerevisiae deletion strains, locus YOR070C, strain gyp1, stronger effect = lower value 1 | S. cerevisiae deletion strains, locus YOR080W, strain dia2, stronger effect = lower value 1.01 | S. cerevisiae deletion strains, locus YOR083W, strain WHI5 (second series), stronger effect = lower value 1 | S. cerevisiae deletion strains, locus YOR083W, strain WHI5, stronger effect = lower value 0.988 | S. cerevisiae deletion strains, locus YOR106W, strain vam3, stronger effect = lower value 1.02 | S. cerevisiae deletion strains, locus YOR136W, strain idh2, stronger effect = lower value 0.973 | S. cerevisiae deletion strains, locus YOR144C, strain elg1, stronger effect = lower value 0.987 | S. cerevisiae deletion strains, locus YOR184W, strain ser1, stronger effect = lower value 0.981 | S. cerevisiae deletion strains, locus YOR231W, strain MKK1, stronger effect = lower value 0.982 | S. cerevisiae deletion strains, locus YOR265W, strain rbl2, stronger effect = lower value 1 | S. cerevisiae deletion strains, locus YOR270C, strain vph1, stronger effect = lower value 1.11 | S. cerevisiae deletion strains, locus YOR290C, strain snf2, stronger effect = lower value 1 | S. cerevisiae deletion strains, locus YOR316C, strain cot1, stronger effect = lower value 0.984 | S. cerevisiae deletion strains, locus YPL051W, strain arl3, stronger effect = lower value 1.01 | S. cerevisiae deletion strains, locus YPL078C, strain atp4, stronger effect = lower value 1 | S. cerevisiae deletion strains, locus YPL106C, strain sse1, stronger effect = lower value 0.977 | S. cerevisiae deletion strains, locus YPL240C, strain hsp82, stronger effect = lower value 1 | S. cerevisiae deletion strains, locus YPL241C, strain CIN2, stronger effect = lower value 0.994 | S. cerevisiae deletion strains, locus YPL256C, strain CLN2, stronger effect = lower value 0.958 | S. cerevisiae deletion strains, locus YPR119W, strain clb2, stronger effect = lower value 0.981 | S. cerevisiae deletion strains, locus YPR141C, strain kar3, stronger effect = lower value 0.968 | S. cerevisiae deletion strains, locus YPR163C, strain tif3, stronger effect = lower value 0.989 | S. cerevisiae deletion strains, locus YPR167C, strain met16, stronger effect = lower value 0.985 | S. cerevisiae deletion strains, strain wtn01, stronger effect = lower value 0.992 | S. cerevisiae strains, strain wild type, stronger effect = lower value 0.981
